Test results taken from PubChem BioAssay (EPA / NIEHS).
Activity calls are given as the source filed them. How the source made its calls: active means hit-call score of the fitted dose curve at least 0.9, where 1 is the maximum; inactive means score below 0.9.

These molecules were tested on Macrophage colony-stimulating factor (MCSF), CSF1 (gene 1435) (assay: BSK_hDFCGF_MCSF: BioMAP Diversity Plus: hDFCGF Assay for Macrophage colony-stimulating factor (MCSF) Biomarker Activity (AID 2283060)). Conditions: primary human foreskin fibroblasts; actives raise or lower the signal.
Experimental: BSK_hDFCGF is a cell-based, multiplexed-readout assay that uses foreskin fibroblast, a human skin primary cell, with measurements taken at 24 hours after chemical dosing in a 96-well plate.BSK_hDFCGF_MCSF is an assay component measured in the BSK_hDFCGF assay. It measures M-CSF antibody related to regulation of gene expression using ELISA technology.Data from the assay component BSK_hDFCGF_MCSF was analyzed into 1 assay endpoint. This assay endpoint, BSK_hDFCGF_MCSF, was analyzed with bidirectional fitting relative to DMSO as the negative control and baseline of activity. Using a type of binding reporter, gain or loss-of-signal activity can be used to understand changes in the signaling as they relate to the gene CSF1. Furthermore, this assay endpoint can be referred to as a primary readout, because this assay has produced multiple assay endpoints where this one serves a signaling function. To generalize the intended target to other relatable targets, this assay endpoint is annotated to the cytokine intended target family, where the subfamily is colony stimulating factor.
The levels of cell surface (or secreted, indicated by the prefix "s") biomarker endpoints were measured by ELISA. Overt cytotoxicity to cells in confluent adherent cultures (all systems other than the BT system) was assessed by measuring total protein levels using sulforhodamine B (SRB) staining in parallel cultures at the time of biomarker measurements, indicated as SRB endpoints. For proliferation assays for adherent cell types, individual cell types are cultured at sub-confluence and relative cell numbers quantified by SRB staining at time points optimized for each system (48 h: 3C and CASM3C systems; 72 h: BT and HDF3CGF systems; 96 h: SAg system). SRB was performed by staining cells with 0.1% SRB after fixation with 10% TCA and reading wells at 560 nm.Viability and proliferation of PBMC (T cells) was quantified by Alamar Blue reduction for the SAg and BT systems. For PBMC viability (referred to as PBMC Cytotoxicity within the assay endpoint names), cells were plated (75,000/well in a 96-well plate) and then chemical samples added for 1 h before addition of activators, SEB and TSST-1 (20 ng/mL final concentration each). Cells were incubated for 90 h. Then, Alamar Blue (20 uL/well) (Invitrogen, Cat DAL1100) was added for 6 h, and the plates were read with a fluorescence microplate reader at 546/580 nm (excitation/emission). For PBMC proliferation, cells were plated and activated as above but incubated for only 16 h prior to addition of Alamar Blue. Plates were read after 6 h.
In the case of `Cc1occc(=O)c1O`, the outcome is reported as “inactive”.
`Cc1cc(Cc2ccc(N)c(C)c2)ccc1N` was tested, and the outcome was “inactive”.
In the case of `O=Cc1ccccc1C=O`, the outcome is reported as “inactive”.
`CCCCCCC(C=O)=Cc1ccccc1` was tested, and the outcome was “inactive”.
With `O=C1c2c(O)cccc2Cc2cccc(O)c21` the AC50 was 17.1 µM (active).
In the case of `O=[Si]=O`, the outcome is reported as “inactive”.
`Oc1ccc(O)cc1` was tested, and the AC50 was 11.6 µM (active).
With `O=C(O)CC(O)(CC(=O)O)C(=O)O` the outcome was “inactive”.
For `CCCCCCCCCCCCCCOS(=O)(=O)O`, the AC50 was 9.53 µM (active).
`CC(COCC(C)OC(=O)c1ccccc1)OC(=O)c1ccccc1` (stereo not given) was tested, and the outcome was “inactive”.
For `CCc1cc(C2=C(C(=O)O)N(c3ccccc3C(F)(F)F)S(=O)(=O)c3ccccc32)cc2c1OCO2`, the outcome was “inactive”.
`NC(=Nc1ccccc1)Nc1ccccc1` was tested, and the AC50 was 9.15 µM (active).
For `N[C@@H](Cc1c[nH]c2ccccc12)C(=O)O`, the outcome was “inactive”.
`O=NO` was tested, and the outcome was “inactive”.
`C=CCCCCCCCCCCCC` was tested, and the outcome was “inactive”.
With `COc1ccc(OC(F)(F)F)cc1CN[C@H]1CCCN[C@H]1c1ccccc1` the outcome was “inactive”.
For `CCC(C)N(C)C(=O)c1cc2ccccc2c(-c2ccccc2Cl)n1` (stereo not given), the outcome was “inactive”.
With `c1ccc2occc2c1` the outcome was “inactive”.
`CCCCCCC(CCCCCCCCCCC(=O)OCC(COC(C)=O)OC(C)=O)OC(C)=O` (stereo not given) was tested, and the outcome was “inactive”.
In the case of `O=C1NC(=O)C(c2ccccc2)(c2ccccc2)N1`, the outcome is reported as “inactive”.
In the case of `CCN(CC)CCOc1ccc(C(=C(Cl)c2ccccc2)c2ccccc2)cc1`, the AC50 is reported as 10.4 µM (active).
For `Nc1nc(Cl)nc2c1ncn2[C@H]1C[C@H](O)[C@@H](CO)O1`, the AC50 was 1.01 µM (active).
`CC1=C(C)S(=O)(=O)CCS1(=O)=O` was tested, and the outcome was “inactive”.
With `CCc1nc(N)nc(N)c1-c1ccc(Cl)cc1` the outcome was “inactive”.
With `CC(=O)OCC(COC(C)=O)OC(C)=O` the outcome was “inactive”.
`CCOCCOCCO` was tested, and the outcome was “inactive”.
With `Nc1nc(=S)c2[nH]cnc2[nH]1` the outcome was “inactive”.
`CC(=O)S[C@H](C(=O)N[C@H]1Cc2ccccc2[C@H]2CCC[C@@H](C(=O)O)N2C1=O)C(C)C` was tested, and the outcome was “inactive”.
In the case of `NC1CCCCC1`, the outcome is reported as “inactive”.
For `Cc1c(C)c2c(c(C)c1O)CCC(C)(COc1ccc(CC3SC(=O)NC3=O)cc1)O2` (stereo not given), the AC50 was 11.7 µM (active).
With `C#CC(O)C(CC)CCCC` (stereo not given) the outcome was “inactive”.
`CN(C)CCCN1c2ccccc2Sc2ccc(Cl)cc21` was tested, and the AC50 was 22.1 µM (active).
For `Oc1ccccc1O`, the AC50 was 13.3 µM (active).
For `S=c1[nH]c2ccccc2s1`, the outcome was “inactive”.
`COC(=O)[C@H]1[C@H]2C[C@@H]3c4[nH]c5cc(OC)ccc5c4CCN3C[C@H]2C[C@@H](OC(=O)c2cc(OC)c(OC)c(OC)c2)[C@@H]1OC` was tested, and the outcome was “inactive”.
`CCCC[C@H]1CN(CC2CCOCC2)C(=O)OC12CCN(C1(C)CCN(C(=O)c3c(C)ncnc3C)CC1)CC2` was tested, and the outcome was “inactive”.
With `CC(C)(O)c1ccc(CNC(=O)c2cccnc2Oc2ccc(F)cc2)cc1` the outcome was “inactive”.
In the case of `CC(C)c1cccc(C(C)C)c1NC(=O)NS(=O)(=O)c1cc(C(C)(C)O)co1`, the outcome is reported as “inactive”.
For `CCCCCCCCCC[N+](C)(C)[O-]`, the outcome was “inactive”.
For `O=C1O[C@H]([C@H](O)CO)C(O)=C1O`, the outcome was “inactive”.
